Test [1] deals with Plasmodium falciparum Sir2 (PF13_0152, Sir2A). Nature of the test: Plasmodium falciparum Sir2A binding compounds – biochemical, small-molecule microarray, 635 nm fluorescence, primary screen (AID 1098).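 Also: score merges spot fluorescence intensity with its signal-to-noise ratio.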 Particulars: fluorescence 635 nm, higher = more signal.
The nature of test [2]: probe aDKK1 binding to arrayed compounds – biochemical, biotinylated probe, 635/667 nm fluorescence, primary screen (AID 1099).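 Also: score merges 667nm spot fluorescence with signal to noise across triplicate slides.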 Particulars: small-molecule microarray, higher = more signal.
Test [3] is described as follows: probe aCHRDL2 binding to arrayed compounds – biochemical, biotinylated probe, 635/667 nm fluorescence, primary screen (AID 1100). Particulars: small-molecule microarray, higher = more signal.
Test [4] is described as follows: change in splice reporter luminescence, either direction, cell-based, HEK293, spliceosome inhibition project, primary screen (AID 1101).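 Also: HEK293 cells carrying a splicing-competent luciferase reporter gene; test concentration not given here.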 Particulars: HEK293 splicing luciferase reporter, 24 h, higher = more signal, called active from +8 up or from −8 down. A general note: In a reporter assay the amount or activity of a reporter protein is the signal.
Test [5] concerns the target Fibroblast growth factor 10 (Homo sapiens) (UniProt O15520). Nature of the test: compounds binding fibroblast growth factor 10 – biochemical, small-molecule microarray, 635 nm fluorescence, primary screen (AID 1102). To be noted: FGF10 binding, fluorescence 635 nm, higher = more signal.
Test [6] has as its system glycogen synthase kinase-3 (GSK3A per assay name; protocol says GSK3B). Nature of the test: compounds binding glycogen synthase kinase-3 – biochemical, small-molecule microarray, 635 nm fluorescence, GSK3A, primary screen (AID 1103). Also: the record names both GSK3A and GSK3B. Particulars: fluorescence 635 nm, higher = more signal.
For test [7], the target named is Epidermal growth factor receptor (Homo sapiens) (UniProt P00533). Nature of the test: compounds binding epidermal growth factor receptor – biochemical, small-molecule microarray, 635 nm fluorescence, primary screen (AID 1104).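 Also: score merges 667 nm emission intensity with spot signal to noise over triplicate slides.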 To be noted: EGFR binding, higher = more signal.
Test [8] addresses Follistatin-related protein 3 (Homo sapiens) (UniProt O95633). Nature of the test: compounds binding follistatin-related protein 3 – biochemical, small-molecule microarray, 635 nm fluorescence, primary screen (AID 1105).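 Also: score merges emission near 667 nm and signal to noise per printed spot across three slides.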 Particulars: FSTL3 binding, higher = more signal.
The target of test [9] is Dickkopf-related protein 1 (Homo sapiens) (UniProt O94907). Nature of the test: small molecules binding DKK1 protein – biochemical, small-molecule microarray, 635 nm fluorescence scan, primary screen (AID 1106).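 Also: score merges emission near 667 nm with signal to noise over three replicate slides.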 Particulars: higher = more signal.
The test system of test [10] is Inhibin beta A chain (activin A). Nature of the test: small molecules binding activin A – biochemical, small-molecule microarray, 635 nm fluorescence scan, primary screen (AID 1107).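 Also: mouse activin A protein probed at 4.33 µg/mL on printed slides; score merges bound-protein fluorescence near 667 nm with spot signal-to-noise.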 To be noted: INHBA, higher = more signal.
Test [11] deals with Human papillomavirus type 1a protein E7 (residues 44-93). Nature of the test: small molecules binding HPV E7 44-93 – biochemical, small-molecule microarray, residues 44-93, 635 nm fluorescence, primary screen (AID 1108).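 Also: E7 fragment applied at 1 µg/mL in TBST for 1 h at 4 C; score combines spot fluorescence with its signal to noise ratio.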 To be noted: fluorescence 635 nm, higher = more signal.
Test [12] can be described thus: hepatitis C replication reporter changes, two-sided – Huh7 cells, luciferase reporter, HCV replication inhibitor project, primary screen (AID 1109).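 Also: huh7 hepatoma cells harbouring a luciferase neomycin HCV replicon reporter; luciferase luminescence as measure of HCV replicon replication; test concentration not given here.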 Particulars: Huh7 HCV replicon luciferase reporter, 48 h; higher = more signal.
For test [13], the target named is Left-right determination factor 2 (Homo sapiens) (UniProt O00292). Nature of the test: small molecules binding LEFTY2 protein – biochemical, small-molecule microarray, 635 nm fluorescence scan, primary screen (AID 1110). Particulars: higher = more signal.
In test [14] the target is Calmodulin-1 (Homo sapiens) (UniProt P0DP23). Nature of the test: small molecules binding calmodulin-1 with EGTA – biochemical, small-molecule microarray, Cy5-labelled CALM1, profiling panel (AID 1111).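 Also: labelled calmodulin applied in Tris saline Tween buffer holding calcium plus EGTA and DTT.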 Particulars: Cy5-CALM1 binding fluorescence, higher = more signal.
Test [15] shares this target. Nature of the test: small molecules binding Ca-loaded calmodulin-1 – biochemical, small-molecule microarray, Cy5-labelled CALM1, plus calcium, artefact control for SMM control-protein annotation, profiling panel (AID 1112).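 Also: score merges spot fluorescence with signal to noise from triplicate slides.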 To be noted: Cy5-CALM1 binding fluorescence, higher = more signal.
Test [16] can be described thus: probe aWnt5a binding to arrayed compounds – biochemical, biotinylated probe, 635/667 nm fluorescence, primary screen (AID 1113).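 Also: score merges 667 nm fluorescence intensity with signal-to-noise per printed feature.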 To be noted: small-molecule microarray, higher = more signal.
Test [17] in a line: probe aShh binding to arrayed compounds – biochemical, biotinylated probe, 635/667 nm fluorescence, primary screen (AID 1114).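 Also: probe is biotin-labelled aShh protein from a stem cell growth factor screen; measures binding of labelled protein to compounds printed on the slide; score merges feature fluorescence at 667 nm with signal-to-noise.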 Particulars: small-molecule microarray, higher = more signal.
Test [18] can be described thus: probe aNog binding to arrayed compounds – biochemical, biotinylated probe, 635/667 nm fluorescence, primary screen (AID 1115).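 Also: probe is biotinylated aNog protein used at 0.15 µg/mL for 1 h at 4 C; z-score combines 667 nm fluorescence of each spot with its signal to noise.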 Particulars: small-molecule microarray, higher = more signal.
Test [19] concerns the target Torsin-1A-interacting protein 1 (Homo sapiens) (UniProt Q5JTV8). Nature of the test: compound microarray binding of lysate hLAP1 – cell lysate, small-molecule microarray, COS7 lysate, 635/667 nm fluorescence, primary screen (AID 1116). To be noted: 635 nm fluorescence, higher = more signal.
Test [20] concerns the target Alpha-bungarotoxin (Bungarus multicinctus) (UniProt P60615). Nature of the test: compounds binding labelled alpha-BTX control protein – biochemical, small-molecule microarray, Alexa647 label, 635/667 nm fluorescence, artefact control for SMM control protein annotation, profiling panel (AID 1117). To be noted: alpha-BTX-A647 binding fluorescence, higher = more signal.

The values below come from PubChem BioAssay.

Structures are written as SMILES. Activity calls are given as the source filed them.

Chain of Torsin-1A-interacting protein 1 (Homo sapiens) (Q5JTV8 whole entry, looked up): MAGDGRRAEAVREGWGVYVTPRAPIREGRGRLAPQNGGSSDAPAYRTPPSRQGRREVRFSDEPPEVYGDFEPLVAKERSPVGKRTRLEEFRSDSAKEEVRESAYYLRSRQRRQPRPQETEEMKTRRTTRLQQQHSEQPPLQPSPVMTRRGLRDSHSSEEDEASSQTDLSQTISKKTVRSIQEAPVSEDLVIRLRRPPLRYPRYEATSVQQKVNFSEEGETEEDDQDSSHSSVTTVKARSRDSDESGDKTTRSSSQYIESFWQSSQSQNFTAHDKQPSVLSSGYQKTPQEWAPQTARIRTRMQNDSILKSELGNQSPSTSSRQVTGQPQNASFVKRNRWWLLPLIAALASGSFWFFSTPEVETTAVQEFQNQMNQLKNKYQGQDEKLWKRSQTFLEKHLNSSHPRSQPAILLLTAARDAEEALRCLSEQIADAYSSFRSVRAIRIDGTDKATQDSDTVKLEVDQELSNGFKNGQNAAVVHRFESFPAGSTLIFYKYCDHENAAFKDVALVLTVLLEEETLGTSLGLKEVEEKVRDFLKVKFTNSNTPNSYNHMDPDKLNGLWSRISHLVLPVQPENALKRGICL
Chain of Dickkopf-related protein 1 (Homo sapiens) (O94907 whole entry, looked up): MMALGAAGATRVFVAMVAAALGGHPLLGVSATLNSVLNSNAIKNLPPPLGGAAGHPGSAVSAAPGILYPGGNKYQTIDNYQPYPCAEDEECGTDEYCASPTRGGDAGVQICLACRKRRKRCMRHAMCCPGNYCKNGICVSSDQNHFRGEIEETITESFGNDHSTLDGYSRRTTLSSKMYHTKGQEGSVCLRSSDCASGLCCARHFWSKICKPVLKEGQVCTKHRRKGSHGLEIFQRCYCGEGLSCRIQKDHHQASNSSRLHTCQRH
Chain of Fibroblast growth factor 10 (Homo sapiens) (O15520 whole entry, looked up): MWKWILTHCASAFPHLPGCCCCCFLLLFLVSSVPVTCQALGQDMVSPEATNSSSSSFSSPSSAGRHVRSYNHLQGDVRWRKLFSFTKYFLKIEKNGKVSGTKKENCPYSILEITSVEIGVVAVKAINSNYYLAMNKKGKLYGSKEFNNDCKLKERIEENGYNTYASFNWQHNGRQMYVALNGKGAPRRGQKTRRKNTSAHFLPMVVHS
Chain of Alpha-bungarotoxin (Bungarus multicinctus) (P60615 whole entry, looked up): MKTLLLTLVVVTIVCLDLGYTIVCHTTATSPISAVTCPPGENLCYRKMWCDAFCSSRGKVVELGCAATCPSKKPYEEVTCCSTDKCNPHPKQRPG
Chain of Follistatin-related protein 3 (Homo sapiens) (O95633 whole entry, looked up): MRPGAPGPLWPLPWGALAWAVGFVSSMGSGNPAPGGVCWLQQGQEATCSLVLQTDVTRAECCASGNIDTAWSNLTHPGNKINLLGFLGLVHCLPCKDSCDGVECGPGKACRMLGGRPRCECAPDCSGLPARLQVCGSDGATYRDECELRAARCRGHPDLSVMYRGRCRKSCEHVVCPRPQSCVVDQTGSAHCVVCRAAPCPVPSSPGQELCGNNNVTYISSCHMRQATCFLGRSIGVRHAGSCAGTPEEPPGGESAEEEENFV
Chain of Left-right determination factor 2 (Homo sapiens) (O00292 whole entry, looked up): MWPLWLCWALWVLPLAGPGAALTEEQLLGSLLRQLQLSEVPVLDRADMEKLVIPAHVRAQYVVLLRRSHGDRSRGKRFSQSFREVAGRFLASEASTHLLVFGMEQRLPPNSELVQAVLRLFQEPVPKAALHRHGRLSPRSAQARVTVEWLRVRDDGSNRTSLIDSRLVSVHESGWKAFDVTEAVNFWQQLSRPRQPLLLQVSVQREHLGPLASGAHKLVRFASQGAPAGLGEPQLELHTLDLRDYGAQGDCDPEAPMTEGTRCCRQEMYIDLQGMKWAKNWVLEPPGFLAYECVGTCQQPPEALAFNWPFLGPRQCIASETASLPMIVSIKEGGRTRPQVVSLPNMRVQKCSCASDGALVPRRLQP
Chain of Epidermal growth factor receptor (Homo sapiens) (P00533 whole entry, looked up): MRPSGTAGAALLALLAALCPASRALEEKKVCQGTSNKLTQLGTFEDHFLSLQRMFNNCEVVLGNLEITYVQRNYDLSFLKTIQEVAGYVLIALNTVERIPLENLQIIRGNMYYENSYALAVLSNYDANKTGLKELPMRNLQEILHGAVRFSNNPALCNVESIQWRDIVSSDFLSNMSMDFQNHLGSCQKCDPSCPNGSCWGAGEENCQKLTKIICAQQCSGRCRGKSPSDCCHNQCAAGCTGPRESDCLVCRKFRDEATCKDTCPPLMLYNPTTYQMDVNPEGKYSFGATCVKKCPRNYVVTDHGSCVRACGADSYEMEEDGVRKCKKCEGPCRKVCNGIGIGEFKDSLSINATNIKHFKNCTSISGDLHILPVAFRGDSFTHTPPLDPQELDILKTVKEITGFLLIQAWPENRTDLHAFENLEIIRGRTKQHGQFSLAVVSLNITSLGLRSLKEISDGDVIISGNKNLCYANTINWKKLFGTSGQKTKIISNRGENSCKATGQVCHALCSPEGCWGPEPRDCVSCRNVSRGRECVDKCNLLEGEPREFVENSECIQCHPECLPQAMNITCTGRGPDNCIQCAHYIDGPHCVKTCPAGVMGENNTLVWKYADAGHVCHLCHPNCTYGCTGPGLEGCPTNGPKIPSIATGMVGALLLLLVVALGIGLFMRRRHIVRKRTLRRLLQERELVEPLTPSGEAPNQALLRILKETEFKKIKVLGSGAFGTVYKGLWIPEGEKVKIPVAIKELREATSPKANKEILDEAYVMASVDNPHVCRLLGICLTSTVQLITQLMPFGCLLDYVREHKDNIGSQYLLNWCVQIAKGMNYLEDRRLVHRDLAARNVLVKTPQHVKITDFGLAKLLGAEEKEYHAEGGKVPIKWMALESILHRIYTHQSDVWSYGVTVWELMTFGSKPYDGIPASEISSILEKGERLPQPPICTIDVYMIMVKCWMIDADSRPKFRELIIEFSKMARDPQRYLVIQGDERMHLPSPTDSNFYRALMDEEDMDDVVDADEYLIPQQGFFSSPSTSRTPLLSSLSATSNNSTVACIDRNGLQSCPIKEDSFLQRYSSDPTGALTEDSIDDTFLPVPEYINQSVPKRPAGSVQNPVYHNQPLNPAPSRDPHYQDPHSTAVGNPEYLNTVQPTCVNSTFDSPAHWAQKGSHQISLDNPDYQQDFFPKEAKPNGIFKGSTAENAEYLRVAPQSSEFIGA

For `COc1ccc([Si](C)(C)[C@H]2[C@H](CC(=O)N(CCO)Cc3ccccc3)O[C@@]3(C(=O)N(Cc4ccc(N5CCC5=O)cc4)c4ccccc43)[C@@H]2C)cc1`, the composite z-score in test [1] is 0.811; in test [2], 0.0433; in test [3], 0.4; in test [5], -0.802; in [6] it was -0.39; in test [7], -0.443. In addition, the composite z-score in [8] is -0.155; in test [9] it was 0.183; in test [10], 0.577; in test [11] it was -0.403; in [13], 0.271; in test [14], 0.0311. The composite z-score in [15] was 0.705; in test [16], -0.187; in test [17], 0.0434; in test [18], -0.231; in [19] it was 1.25; in test [20], 1.33. Also, the z-score is -0.439 (inactive) in test [4] and -3.87 in test [12].
With `C=CCN1C(=O)[C@@]2(O[C@@H](CCO)[C@H]([Si](C)(C)c3ccc(OC)cc3)[C@H]2C)c2cc(N3C(=O)c4cccc5cccc3c45)ccc21`, the composite z-score in test [1] is 1; in test [2], -0.0284; in test [3] it was 0.392; in [5] it was 0.102; in test [6], 0.307; in [7], -0.232. For the same molecule, the composite z-score in test [8] is -0.189; in test [9], -0.4; in [10], 0.18; in test [11], 0.515; in test [13], -0.144; in test [14], 0.965. For the same molecule, the composite z-score in test [15] is 0.734; in test [16], -0.176; in [17], 0.123; in test [18], 0.272; in test [19], 0.201; in [20], 1.21. In addition, the figures for the z-score in [4] and in [12] were -3.45 (inactive) and -5.15, respectively.
Consider `C[N+](C)(C)CCCC[C@@H]1NC(=O)[C@@H]2C[C@H](C(=O)NCCCCCNC(=O)CS)[C@H](c3ccc(O)cc3)N2C1=O`, for which the composite z-score in [1] is 1.3; in test [2] it was -0.0611; in [3], 0.346; in [5], 0.0481; in test [6], -0.638; in test [7], -0.849. The composite z-score in test [8] was 0.0788; in test [9], 0.171; in [10], 0.57; in test [11], -0.643; in test [13] it was -0.739; in test [14], 0.21. Moreover, the composite z-score was 0.669 in [15]; -0.191 in test [16]; 0.138 in test [17]; 0.208 in test [18]; 2.19 in test [19]; 1.12 in test [20]. In addition, the z-score in test [4] is 4.12 (inactive); in test [12], -0.0298.
`[N-]=[N+]=Nc1ccccc1[C@H]1OC(c2ccc(OCCCO)cc2)=N[C@@]1(Cc1ccccc1)C(N)=O`: the composite z-score is 0.929 in test [1]; 1.46 in [2]; 1.23 in test [3]; 1.09 in test [5]; 1.28 in [6]; 0.13 in [7]. For the same molecule, the composite z-score in test [8] amounted to 1.09; in [9], 0.0868; in [10], 1.43; in test [11], 1.33; in [13] it was 0.172; in [14], 2.26. Moreover, the composite z-score in test [15] is 1.12; in test [16], 0.0998; in test [17], 1.03; in test [18], 0.489; in test [19] it was 1.12; in test [20], 3.09. For the same molecule, the results for the z-score in test [4] and in test [12] were -1.86 (inactive) and -0.742, respectively.
On to `C=CCN1C(=O)[C@@]2(O[C@@H](CCn3cc(CCO)nn3)[C@H]([Si](C)(C)c3ccc(OC)cc3)[C@H]2C)c2cc(N3C(=O)c4cccc5cccc3c45)ccc21`, for which the composite z-score in test [1] is 0.579; in test [2], 0.13; in test [3] it was -0.224; in test [5], 0.466; in [6], 0.308; in [7] it was 0.234. Moreover, the composite z-score in test [8] is 0.688; in [9], 0.315; in test [10] it was 0.58; in test [11], 0.51; in [13] it was -0.165; in test [14], 1.37. Further, the composite z-score in [15] was 0.258; in test [16], 0.0733; in test [17], -0.138; in test [18], 0.473; in test [19], 0.482; in test [20], 1.6. The z-score in [4] is -3.34 (inactive); in test [12], -5.22.
